Data on 26 molecules can be found in PubChem BioAssay (NCATS).

For assay [1], the target named is Glutathione peroxidase 1 (Homo sapiens) (UniProt P07203). The assay can be described thus: Primary qHTS Assay for Inhibitors of Recombinant Selenoprotein Glutathione Peroxidase 1 (GPX1) (AID 1845191). Further: nearly all actives have a fitted effect of over 65% in size. On activity, negative = inhibition: on the % scale 0 is the no-effect control and ±100 the full control effect. A digest of the protocol:
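GR-coupled readout: NADPH consumption tracked by fluorescence, ex 340/em 450 nm, at t=0 and after 15 min at RT. Final mix 10 nM GPX1, 1 mM GSH, 0.5 mM CHP, 0.5 mM NADPH, 100 nM GR, 0.01% BSA, following 30 min enzyme–compound preincubation.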
Background: In qHTS, concentration-response curves come from the screen itself.

Assay [2] concerns the target Phospholipid hydroperoxide glutathione peroxidase GPX4 (Homo sapiens) (UniProt P36969). The assay can be described thus: Primary qHTS Assay for Inhibitors of Recombinant Selenoprotein Glutathione Peroxidase 4 (GPX4) (AID 1845192). Further: nearly all actives have a fitted effect of over 65% in size. On activity change, negative = inhibition: series mostly up to about 50 µM; on the % scale 0 is the no-effect control and ±100 the full control effect. A digest of the protocol: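 Steps: GPX4 plus compound, 30 min RT; add GR/GSH/NADPH master mix; start with cumene hydroperoxide; read 340/450 nm fluorescence at 0 and 15 min. Finals were 200 nM GPX4, 1 mM GSH, 0.5 mM CHP, 0.5 mM NADPH, 100 nM GR.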

Assay [3] has as its target Luciferin 4-monooxygenase (Photinus pyralis) (UniProt P08659). The assay can be described thus: Primary firefly luciferase (FLuc) qHTS assay for identification of artifact compounds. (AID 1845220). Further: nearly all actives have a fitted effect of over 60% in size. Further: potency means the concentration at half of the fitted maximal effect.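 On activity change, negative = inhibition: series mostly up to about 54 µM; plate controls were DMSO vehicle for no effect and no enzyme for full effect.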 Put shortly:
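Enzymatic FLuc inhibition assay: compounds pre-exposed to luciferin/ATP (10 uM each) for 15 min, then purified P. pyralis enzyme at 10 nM added. Read-out: luminescence at 5 min.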

Assay [4] deals with Nanoluciferase (engineered Oplophorus gracilirostris luciferase). The assay can be described thus: Primary Nanoluciferase (NLuc) qHTS assay for identification of artifact compounds. (AID 1845222).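 Further: NLuc secreted into diluted conditioned medium of S16 cells; series mostly up to about 54 µM; 0% = DMSO and -100% = no enzyme.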 Put shortly: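 S16 cell supernatant NLuc, 1:55; cpds qHTS; 15 min RT dark; Nano-Glo substrate 1:100, 5 min; luminescence; Hill fit of % inhibition.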
Assay [5] is described as follows: Primary redox qHTS assay for identification of artifact compounds. (AID 1845223).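 Further: 0% = DMSO and 100% = reference compound.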 A digest of the protocol: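 Redox-cycling detection via DTT (250 uM final) oxidation coupled to Amplex Red (25 uM)/HRP (250 mU/mL) in HBSS. 15 min preincubation plus 30 min after DTT, room temperature. Ex/Em 525/598 nm; 4-parameter Hill fit against DMSO and 10 uM DA3003.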

The structures appear in SMILES notation. Unmarked numbers belong to inactive results. Records with an inconclusive call do not appear. Active and inactive are the calls of the source. The call rests on the fitted dose curve; in most records, active means well fitted curve in the direction sought with a large enough effect; inconclusive means small, poorly fitted or top-dose-only effect, or another doubt; inactive means no such curve, though single readings can be large; an effect the other way counts as inactive or inconclusive.

Sequence of Phospholipid hydroperoxide glutathione peroxidase GPX4 (Homo sapiens) (P36969 whole entry, looked up): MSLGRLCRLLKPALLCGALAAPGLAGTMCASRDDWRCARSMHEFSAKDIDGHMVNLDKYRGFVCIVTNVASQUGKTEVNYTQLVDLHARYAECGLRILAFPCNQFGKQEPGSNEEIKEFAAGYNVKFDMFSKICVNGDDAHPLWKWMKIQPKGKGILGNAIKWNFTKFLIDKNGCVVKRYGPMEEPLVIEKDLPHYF
Sequence of Glutathione peroxidase 1 (Homo sapiens) (P07203 whole entry, looked up): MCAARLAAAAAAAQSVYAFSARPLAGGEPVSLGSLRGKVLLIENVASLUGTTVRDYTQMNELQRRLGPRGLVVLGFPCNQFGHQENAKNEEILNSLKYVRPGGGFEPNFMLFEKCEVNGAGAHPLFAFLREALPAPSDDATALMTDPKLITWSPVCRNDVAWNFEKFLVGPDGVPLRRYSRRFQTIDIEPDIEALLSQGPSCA

Consider `Nc1c(-c2ccccc2)nc(Cl)c2c(O)n[nH]c(=O)c12`, for which the Potency result in assay [1], in assay [2], in assay [3], in assay [4] and in assay [5] was “inactive” in each case.
With `COC(=O)[C@]1(Cc2ccc(O)c(CC=C(C)C)c2)OC(=O)C(O)=C1c1ccc(O)cc1`, the Potency result in assay [1], in assay [2], in assay [3], in assay [4] and in assay [5] was “inactive” in each case.
For `C=C1CCC2C(C)(C)CCC[C@]2(C)[C@H]1CC/C(C)=C/C(=O)O` (stereo not given in full), the Potency result in assay [1], in assay [2], in assay [3], in assay [4] and in assay [5] was “inactive” throughout.
As for `COC(=O)C1=COC(OC2OC(CO)C(O)C(O)C2O)C2C(C)CC(=O)C12O` (stereo not given), the Potency entry in assay [1], in assay [2], in assay [3], in assay [4] and in assay [5] was “inactive” in each case.
As to `O=C(CC1CC(c2ccc(F)cc2F)=NO1)N1CCOCC1` (stereo not given), the Potency result in assay [1], in assay [2], in assay [4] and in assay [5] was “inactive” in each case. The Potency in assay [3] is 2130 nM (active).
With `Cc1c(NC(=O)N2CCOCC2)ccc2c1c1ccccc1n2C(C)C`, the Potency entry in assay [1], in assay [2], in assay [3], in assay [4] and in assay [5] was “inactive” throughout.
Take `C/C=C/C1OC2=C(C(=O)OC2(C)O)C(O)C1O` (stereo not given): the Potency entry in assay [1], in assay [2], in assay [3], in assay [4] and in assay [5] was “inactive” each time.
Turning to `CC1=CCC[C@@H]2[C@](CCc3ccoc3)(C(=O)O)[C@H](C)CC[C@@]12C`, the Potency result in assay [1], in assay [2], in assay [3], in assay [4] and in assay [5] was “inactive” in each case.
Consider `CC1CCC2C(C(=O)O)=CC3(O)CC(C)(C)CC123` (stereo not given), for which the Potency entry in assay [1], in assay [2], in assay [3], in assay [4] and in assay [5] was “inactive” in each case.
Turning to `CC(O)/C=C/C1(O)C(C)C(O)C(O[C@@H]2O[C@H](CO)[C@@H](O)[C@H](O)[C@H]2O)CC1(C)C` (stereo not given in full), the Potency result in assay [1], in assay [2], in assay [3], in assay [4] and in assay [5] was “inactive” throughout.
As to `COc1c(O)cc2c(c1O)C(=O)O[C@H](C)[C@H]2O`, the Potency entry in assay [1], in assay [2], in assay [3], in assay [4] and in assay [5] was “inactive” throughout.
As to `COc1cc(C(O)C2COC(c3ccc(OC4OC(CO)C(O)C(O)C4O)c(OC)c3)C2CO)ccc1O` (stereo not given), the Potency result in assay [1], in assay [2], in assay [3], in assay [4] and in assay [5] was “inactive” each time.
Take `C=C(C(=O)O)C1CC(OC(=O)CC(C)CC)C2(C)CCCC(=C)C2C1` (stereo not given): the Potency result in assay [1], in assay [2], in assay [3], in assay [4] and in assay [5] was “inactive” each time.
Take `C=CCc1ccc(O[C@@H]2O[C@H](CO)[C@@H](O)[C@H](O)[C@H]2O)c(O[C@@H]2O[C@H](CO)[C@@H](O)[C@H](O)[C@H]2O)c1`: the Potency result in assay [1], in assay [2], in assay [3], in assay [4] and in assay [5] was “inactive” in each case.
On to `C/C(=C\C(=O)C(C)C1CCC2C3=C(CCC21C)C1(C)CCC(=O)C(C)(C)C1(O)CC3)C(C)(C)O` (stereo not given), for which the Potency result in assay [1], in assay [2], in assay [3], in assay [4] and in assay [5] was “inactive” throughout.
In the case of `Cc1nc(-c2cccnc2)sc1C(=O)Nc1ccccc1-c1cn2c(CN3CCOCC3)csc2n1`, the Potency entry in assay [1], in assay [2], in assay [3], in assay [4] and in assay [5] was “inactive” each time.
As to `C/C1=C\CC[C@]2(C)O[C@H]2C(=O)c2c(C)coc2C1`, the Potency entry in assay [1], in assay [2], in assay [3], in assay [4] and in assay [5] was “inactive” each time.
Turning to `O=C(O)c1cc(O[C@@H]2O[C@H](CO)[C@@H](O)[C@H](O)[C@H]2O)ccc1O`, the Potency entry in assay [1], in assay [2], in assay [3], in assay [4] and in assay [5] was “inactive” throughout.
As to `OC[C@@]1(O)CO[C@H](OC[C@H]2O[C@@H](OC(CCCCc3ccc(O)cc3)CCc3ccc(O)cc3)[C@H](O[C@H]3OC[C@](O)(CO)[C@H]3O)[C@@H](O)[C@@H]2O)[C@@H]1O` (stereo not given in full), the Potency result in assay [1], in assay [2], in assay [3], in assay [4] and in assay [5] was “inactive” in each case.
Regarding `C=C1CCC2(OC1)OC1CC3C4CC=C5CC(O)CC(O[C@@H]6OC[C@H](OC(=O)C(O)C(C)CC)[C@H](O)[C@H]6O[C@@H]6O[C@@H](C)[C@H](O)[C@@H](O)[C@H]6O)C5(C)C4CCC3(C)C1C2C` (stereo not given in full), the Potency result in assay [1] and in assay [2] was “inactive” in each case. Moreover, the activity change, negative = inhibition in assay [3] is 0.354% [at 11.6 µM]. In addition, the activity, negative = inhibition in assay [4] was 4.49% [at 11.6 µM]. For the same molecule, in assay [5], the redox activity (% of DA3003) is -3.18% [at 11.5 µM].
As for `COc1cc(O)c2c(c1)C1(OC2=O)C(C)=CC(=O)C1O` (stereo not given), the Potency result in assay [1], in assay [2], in assay [3], in assay [4] and in assay [5] was “inactive” in each case.
As to `COc1ccc(N2CCN(CCCNC(=O)Cn3c(=O)c4cccn4c4c(C)ccnc43)CC2)cc1`, the Potency entry in assay [1], in assay [2], in assay [3], in assay [4] and in assay [5] was “inactive” each time.
With `CCC(=O)N1CCc2cc(OC)c(O)cc2C1`, the Potency entry in assay [1], in assay [2], in assay [3], in assay [4] and in assay [5] was “inactive” each time.
For `COc1ccc2c(c1)N1C(=O)C[C@@]34C=CC[N@+]5([O-])CC[C@H]2[C@H](CC3)[C@@]145`, the Potency entry in assay [1], in assay [2], in assay [3], in assay [4] and in assay [5] was “inactive” throughout.
With `COC1OC(O)C2(CCC3(O2)C(C)CC2OC(=O)C4(C)CCCC3(C)C24)C1O` (stereo not given), the Potency entry in assay [1], in assay [2], in assay [3], in assay [4] and in assay [5] was “inactive” each time.
For `CC1OC(O[C@@H]2[C@H](O)[C@@H](OC3OC(CO)C(O)C(O)C3O)[C@H](OC(=O)[C@]34CCC(C)(C)C[C@H]3C3=CCC5[C@@]6(C)CC[C@H](O[C@@H]7O[C@H](C(=O)O)[C@@H](O)[C@H](O[C@@H]8OC[C@@H](O)[C@H](O)[C@H]8O)[C@H]7O[C@@H]7O[C@H](CO)[C@H](O)[C@H](O)[C@H]7O)[C@@](C)(C=O)C6CC[C@@]5(C)[C@]3(C)C[C@H]4O)O[C@@H]2C)C(O)C(O)C1OC1OCC(O)C(O)C1O` (stereo not given in full), the Potency result in assay [1] and in assay [2] was “inactive” in each case. Also, in assay [3], the activity change, negative = inhibition was 1.16% [at 6.45 µM]. For the same molecule, the activity, negative = inhibition in assay [4] is 0% [at 6.45 µM]. For the same molecule, in assay [5], the redox activity (% of DA3003) was -1.5% [at 6.41 µM].
